Results reported in PubChem BioAssay (Tox21).
Results filed as inconclusive are left out. A number with no mark means an inactive call. Active and inactive are the calls of the source. Calls come from the whole dose curve; as a rule, active = well fitted cell-killing curve with a large enough effect in the repeat runs; inconclusive = weak or mixed curves, or effect the other way; inactive = flat fitted curve, though single readings scatter.

experiment: Caspase-3/7 induction in HepG2 cells by small molecules, qHTS cell viability counter screen (AID 1346981); conditions: CellTiter-Fluor fluorescence, 17 h; series mostly up to 92.4 µM; activity change, negative = cytotoxicity: at the top concentration; note: nearly all actives have a fitted effect of over 30% in size
Text: U.S. Tox21 Program National Center for Advancing Translational Sciences [NCATS] NIH Chemical Genomics Center [NCGC] U.S. Environmental Protection Agency [EPA] National Institutes of Environmental Health Sciences [NIEHS] National Toxicology Program [NTP] U.S. Food and Drug Administration [FDA] Tox21 Assay Overview: Apoptosis is a process of programmed cell death and plays a central role in the development of multicellular organisms. It is a highly regulated process and induces cell death by activating caspases, which are the members of cysteine aspartic acid-specific protease (caspase) family. Caspases involved in apoptosis are classified by their mechanism of action as initiator caspases (caspase-2, -8, -9 and -10) and executioner caspases (caspase-3, -6, and -7). Inhibition of apoptosis results in number of cancers, autoimmune diseases, inflammatory diseases and viral infection. To identify small molecule compounds that induce apoptosis, a homogeneous, luminescent Caspase-Glo 3/7 assay was used. Wild type HepG2 cells were used to screen Tox21 libraries for identifying caspase-3/7 activity inducers. Also cytotoxicity of the compounds was tested in parallel by measuring the cell viability using CellTiter-Fluor assay system in the same wells.
Tox21 Assay Protocol Summary: HepG2 cells were dispensed at 2,000 per well in 5uL of culture medium into white solid bottom 1536-well plates (Corning Life Sciences, Corning, NY) using a Multidrop Combi (Thermo Scientific, Waltham, MA) dispenser. The assay plates were incubated at 37 C and 5% CO2 for 5hr, and then 23nL of compounds dissolved in DMSO and positive control were transferred using a Pintool station ([…], San Diego, CA). The assay plates were incubated at 37C and 5% CO2 for 17hr. For cytotoxicity read, after 16hr incubation at 37C, 1uL CellTiter-Fluor reagent (Promega Corporation, Madison, WI) was added to each well of the assay plates using Flying Reagent Dispenser (FRD, Aurora Discovery, San Diego, CA). After 1hr incubation at 37C and 5% CO2, the fluorescence signal was quantified using a ViewLux plate reader (PerkinElmer, Shelton, CT).
% is set by controls: 0 for no effect and ±100 for the full control effect; potency is the fitted concentration of half-maximal effect.

| SMILES | Potency | activity change, negative = cytotoxicity |
| --- | --- | --- |
| CC1COC(Cn2cncn2)(c2ccc(Oc3ccc(Cl)cc3)cc2Cl)O1 (stereo not given) | 43.3 µM (active) |  |
| Cc1ccc(N(SC(F)(Cl)Cl)S(=O)(=O)N(C)C)cc1 | 61.1 µM (active) |  |
| OC(Cc1ccccc1Cl)(Cn1[nH]cnc1=S)C1(Cl)CC1 (stereo not given) |  | -7.75% |
| Oc1c(I)cc(I)cc1I |  | -2.56% |
| Cc1ccc2nc3sc(=O)sc3nc2c1 |  | -0.0724% [at 19 µM] |
| O=[N+]([O-])c1c(Cl)c(Cl)cc(Cl)c1Cl |  | -2.19% |
| c1ccc2c(c1)Sc1ccccc1N2CC1CN2CCC1CC2 (stereo not given) | 29.8 µM (active) |  |
| ClC1=C(Cl)[C@]2(Cl)[C@@H]3[C@@H](Cl)[C@H]4O[C@H]4[C@@H]3C1(Cl)C2(Cl)Cl |  | -12.9% |
| Clc1ccccc1-c1ccccc1Cl |  | -2.71% |
| CO/C=C(/C(=O)OC)c1ccccc1Oc1cc(Oc2ccccc2C#N)ncn1 | 24.5 µM (active) |  |
| O=S(=O)(C(Cl)(Cl)Cl)C(Cl)(Cl)Cl | 61.1 µM (active) |  |
| Cc1cc(C(C)(C)c2ccc(O)c(C)c2)ccc1O | 46.2 µM (active) |  |
| OCC(c1ccc(Cl)cc1)c1ccc(Cl)cc1 |  | -8.05% |
| CCN(CC)C(=O)Cl |  | -6.14% |
| Nc1ccc([N+](=O)[O-])cc1 | 40.9 µM (active) |  |
| C[C@]12CC[C@@H](O)C[C@@H]1CC[C@@H]1[C@@H]2CC[C@]2(C)C(=O)CC[C@@H]12 |  | 0.758% |
| CNC(=O)Oc1cc(C)c(SC)c(C)c1 |  | 0.382% |
| CN1CSC(=S)N(C)C1 |  | -1.04% |
| ClC(Cl)=C(c1ccc(Cl)cc1)c1ccccc1Cl |  | 14.4% |
| O=C(Nc1ccccc1-c1ccc(Cl)cc1)c1cccnc1Cl |  | 1.8% |
